Laboratory results taken from PubChem BioAssay (NCATS).
Records with an inconclusive call do not appear. The source made the active and inactive calls. Unless noted, the call rests on the fitted dose curve; in most records, active means well fitted curve in the direction sought with a large enough effect; inconclusive means small, poorly fitted or top-dose-only effect, or another doubt; inactive means no such curve, though single readings can be large; an effect the other way counts as inactive or inconclusive.

How the values were obtained:
[1] = qHTS Assay for Identification of Small Molecule Antagonists for NFkB Signaling Pathway (AID 895; active means well fitted inhibition curve with a large enough effect in the signal ratio, with a control signal flat, not every such curve was filed as active; the % refers to the signal ratio)
Outline: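 NFkB-bla ME-180 cervical carcinoma cells with beta-lactamase reporter under NFkB response element; compounds added, then TNF alpha at 10 pM final (EC50), 5 h at 37 C. LiveBLAzer substrate 2 h, room temperature; emission 460/530 nm at 405 nm excitation.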

[2] = biological target: Lysosomal acid glucosylceramidase (Homo sapiens) (UniProt P04062); experiment: Glucocerebrosidase-p2 (AID 348; in the data active means potency below about 10 µM; further: potency means the concentration at half of the fitted maximal effect); details: purified GBA, blue fluorogenic substrate, 40 min
Outline: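 Normal human glucocerebrosidase (0.2 nM) with blue fluorogenic substrate (80 uM final) in citrate/phosphate pH 5.9 with 10mM sodium taurocholate, 0.01% tween-20; 40 min RT, NaOH/glycine stop; fluorescence Ex 365/Em 440; AC50 from a titration from 0.6 nM upwards.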

GB4 = experiment: qHTS profiling for inhibitors of Plasmodium falciparum proliferation (AID 504749); further: nearly all actives have a fitted effect of over 60% in size; details: P. falciparum in erythrocytes, SYBR Green DNA, 72 h; series mostly up to 28.7 µM
Outline: (§1)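 Fluorescence of SYBR Green-bound parasite DNA, read at 485/535 nm, served as the growth measure. Infected erythrocytes were cultured with compound 72 h; artemisinin (0.29 uM) and DMSO wells defined the normalization range.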

HB3 = experiment: as above; details: P. falciparum in erythrocytes, SYBR Green DNA, 72 h; series mostly up to 28.7 µM
Outline: as §1

ICS = experiment: as above; details: P. falciparum in erythrocytes, SYBR Green DNA, 72 h; series mostly up to 28.7 µM
Outline: as §1

JCK = experiment: as above; details: P. falciparum in erythrocytes, SYBR Green DNA, 72 h; series mostly up to 28.7 µM
Outline: as §1

N140 = experiment: as above; details: P. falciparum in erythrocytes, SYBR Green DNA, 72 h; series mostly up to 28.7 µM
Outline: as §1

P93_24 = experiment: as above; details: P. falciparum in erythrocytes, SYBR Green DNA, 72 h; series mostly up to 28.7 µM
Outline: as §1

P94_40 = experiment: as above; details: P. falciparum in erythrocytes, SYBR Green DNA, 72 h; series mostly up to 28.7 µM
Outline: as §1

PAD = experiment: as above; details: P. falciparum in erythrocytes, SYBR Green DNA, 72 h; series mostly up to 28.7 µM
Outline: as §1

PC15 = experiment: as above; details: P. falciparum in erythrocytes, SYBR Green DNA, 72 h; series mostly up to 28.7 µM
Outline: as §1

PC26 = experiment: as above; details: P. falciparum in erythrocytes, SYBR Green DNA, 72 h; series mostly up to 28.7 µM
Outline: as §1

PC49 = experiment: as above; details: P. falciparum in erythrocytes, SYBR Green DNA, 72 h; series mostly up to 28.7 µM
Outline: as §1

SC27B = experiment: as above; details: P. falciparum in erythrocytes, SYBR Green DNA, 72 h; series mostly up to 28.7 µM
Outline: as §1

TAB109 = experiment: as above; details: P. falciparum in erythrocytes, SYBR Green DNA, 72 h; series mostly up to 28.7 µM
Outline: as §1

TAB113 = experiment: as above; details: P. falciparum in erythrocytes, SYBR Green DNA, 72 h; series mostly up to 28.7 µM
Outline: as §1

TAB165 = experiment: as above; details: P. falciparum in erythrocytes, SYBR Green DNA, 72 h; series mostly up to 28.7 µM
Outline: as §1

W2 = experiment: as above; details: P. falciparum in erythrocytes, SYBR Green DNA, 72 h; series mostly up to 28.7 µM
Outline: as §1

[3] = biological target: Pyruvate kinase (Leishmania mexicana) (UniProt Q27686); experiment: qHTS Validation Assay for Activators of Leishmania Mexicana Pyruvate Kinase (AID 959)
Outline: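 Read-out: luminescence from PKLight stop/detection reagent, data normalized to DMSO. Reaction: 0.2 nM E451W LmPYK, 0.5 mM PEP, 0.1 mM ADP, pH 7.2, 1 h room temperature.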

[4] = qHTS for differential inhibitors of proliferation of Plasmodium falciparum line D10 (AID 1877);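 further: parasites grown with compound for 72 h before DNA staining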

Measured: Potency

Sequence of Lysosomal acid glucosylceramidase (Homo sapiens) (P04062 whole entry, looked up): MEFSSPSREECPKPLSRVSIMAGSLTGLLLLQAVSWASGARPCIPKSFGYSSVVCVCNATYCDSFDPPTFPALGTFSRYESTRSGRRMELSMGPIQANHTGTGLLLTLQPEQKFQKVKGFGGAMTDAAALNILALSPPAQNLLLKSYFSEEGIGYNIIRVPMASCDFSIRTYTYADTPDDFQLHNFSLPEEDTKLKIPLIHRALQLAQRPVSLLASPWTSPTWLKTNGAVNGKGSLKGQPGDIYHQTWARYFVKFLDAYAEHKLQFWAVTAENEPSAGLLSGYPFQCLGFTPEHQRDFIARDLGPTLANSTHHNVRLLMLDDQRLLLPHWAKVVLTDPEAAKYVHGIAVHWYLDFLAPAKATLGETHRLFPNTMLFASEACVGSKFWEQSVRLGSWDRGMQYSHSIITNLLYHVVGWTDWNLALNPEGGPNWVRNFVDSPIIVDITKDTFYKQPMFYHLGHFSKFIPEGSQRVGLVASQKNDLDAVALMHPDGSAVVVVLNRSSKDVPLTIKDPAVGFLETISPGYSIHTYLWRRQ
Sequence of Pyruvate kinase (Leishmania mexicana) (Q27686 2-499 E452W): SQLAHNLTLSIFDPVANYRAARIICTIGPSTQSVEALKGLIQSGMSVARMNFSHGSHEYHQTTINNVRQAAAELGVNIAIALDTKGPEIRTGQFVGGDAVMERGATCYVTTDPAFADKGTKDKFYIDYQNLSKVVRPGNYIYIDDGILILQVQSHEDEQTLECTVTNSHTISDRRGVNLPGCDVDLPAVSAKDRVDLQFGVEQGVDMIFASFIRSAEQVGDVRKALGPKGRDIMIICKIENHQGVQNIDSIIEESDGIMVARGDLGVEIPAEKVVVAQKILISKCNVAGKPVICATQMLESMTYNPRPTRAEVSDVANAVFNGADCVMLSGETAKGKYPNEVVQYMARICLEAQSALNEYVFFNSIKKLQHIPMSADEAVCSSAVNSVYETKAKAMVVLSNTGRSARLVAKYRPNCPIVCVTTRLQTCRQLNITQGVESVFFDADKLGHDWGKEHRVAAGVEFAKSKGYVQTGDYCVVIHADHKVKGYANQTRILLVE

O=C1CC[C@H](N2C(=O)c3ccccc3C2=O)C(=O)N1
inactive: [1]

COC(=O)[C@@H]1[C@@H]2C[C@H]3c4[nH]c5ccccc5c4CCN3C[C@@H]2CC[C@@H]1O
inactive: [2] > 11.4 µM | GB4 | HB3 | ICS | JCK | N140 | P93_24 | P94_40 | PAD | PC15 | PC26 | PC49 | SC27B | TAB109 | TAB113 | TAB165 | W2

N[C@]1(C(=O)O)CCc2cc(C(=O)O)ccc21
active: [3] 15.8 µM

COc1ccccc1NC(=O)Nc1nc(-c2cccnc2)nc2ccccc12
inactive: [4]

C[C@@H](C(=O)O)c1ccc(-c2ccccc2)c(F)c1
not listed: [1] | [2] | [3] | [4]
inactive: all other assays above
